Source: PubChem (National Center for Advancing Translational Sciences (NCATS))
A selection: hits, their analogues and other compounds. The true share with any hit is near 11%.
HTT aggregate: mutant huntingtin aggregation inhibition | PC12 HttQ103-GFP aggregates, Acumen cytometry, 40 h | Potency, µM (top dose mostly 46.1 µM), without a hit: at the top dose activity change, negative = inhibition, most hits filed as inhibitors | actives 1.1% (n = 220,000) | AID 1688; active = well fitted curve in the direction sought with a large enough effect; inconclusive = small, poorly fitted or top-dose-only effect, or another doubt; inactive = no such curve, though single readings can be large; an effect the other way counts as inactive or inconclusive; also: potency is read from the fitted curve at half-maximal effect; % is scaled to controls: 0 for no effect and ±100 for the full control effect; nearly all actives have a fitted effect of over 60% in size
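Using laser scanning cytometry, GFP-positive aggregates were counted after lysis of PC12 cells induced with 100 nM tebufenozide to express HTT exon 1 Q103–GFP. Compounds were tested in titration.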
ALDH1A1 block: blocks purified human ALDH1A1 activity; Potency, µM (highest dose often 75.3 µM), without a hit: at the highest dose activity, negative = inhibition, actives largely listed as inhibitors; actives 7.3% (n = 220,000); Purified ALDH1A1, NADH fluorescence, propionaldehyde substrate;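 also: potency is read from the fitted curve at half-maximal effect; plate controls were no enzyme wells and a reference inhibitor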
GoLoco inh red: inhibitors of human Gai1-RGS12 GoLoco interaction (red fluorophore); P63096; Potency, µM (titrated, usually from 61.6 µM), inactives show at the top dose activity, negative = inhibition, usual class: inhibitors; actives 0.44% (n = 230,000); Gai1:RGS12 GoLoco peptide FP, rhodamine, 10 min; AID 880; active = well fitted inhibition curve with a large enough effect, not every such curve was filed as active; inactive = no such curve, though single readings can be large or run the other way; also: potency is read from the fitted curve at half-maximal effect; % is scaled to controls: 0 for no effect and ±100 for the full control effect; nearly all actives have a fitted effect of over 30% in size
Target sequence (P63096 whole entry, looked up): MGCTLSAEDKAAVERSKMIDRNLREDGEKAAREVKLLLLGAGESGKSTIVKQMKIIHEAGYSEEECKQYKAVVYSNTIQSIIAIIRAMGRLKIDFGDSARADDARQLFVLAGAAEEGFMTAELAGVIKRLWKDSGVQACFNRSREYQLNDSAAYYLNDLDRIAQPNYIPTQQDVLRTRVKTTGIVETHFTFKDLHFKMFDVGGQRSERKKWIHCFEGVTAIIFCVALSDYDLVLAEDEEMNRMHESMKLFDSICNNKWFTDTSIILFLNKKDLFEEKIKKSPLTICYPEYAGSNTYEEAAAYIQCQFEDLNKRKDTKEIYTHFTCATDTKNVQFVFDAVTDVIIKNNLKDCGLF
HPGD block: inhibitors of human 15-hydroxyprostaglandin dehydrogenase (HPGD); purified HPGD, NADH fluorescence kinetic, PGE2 substrate; Potency, µM, inactives show at the highest dose activity change, negative = inhibition, actives largely listed as inhibitors; actives 4.3% (n = 150,000); also: potency is read from the fitted curve at half-maximal effect; % is scaled to controls: 0 for no effect and ±100 for the full control effect
Target sequence (P15428 whole entry, looked up): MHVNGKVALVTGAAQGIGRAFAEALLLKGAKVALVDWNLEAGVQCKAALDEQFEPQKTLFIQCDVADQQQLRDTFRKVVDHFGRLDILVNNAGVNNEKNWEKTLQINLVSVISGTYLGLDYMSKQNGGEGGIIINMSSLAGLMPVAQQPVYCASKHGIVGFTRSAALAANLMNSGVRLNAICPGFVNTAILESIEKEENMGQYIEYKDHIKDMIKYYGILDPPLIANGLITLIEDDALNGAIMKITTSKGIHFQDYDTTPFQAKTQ
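NADH formation kinetics: reaction with 30 uM PGE2 and 1 mM NAD+ (final), 20 nM enzyme, Tris-HCl pH 8 with Tween 20, after 15 min compound preincubation at room temperature. Fluorescence change, last versus first of five reads.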
HTT cytoprotect: protects HTT-Q103 PC12 cells, measured by ATP; Potency, µM (top dose mostly 56.4 µM), for the others: cytoprotection (ATP increase), most hits filed as activators; actives 0.14% (n = 230,000); AID 1471; PC12 HTT-Q103 induced, cytoprotection, ATP luminescence, 40 h; active = well fitted curve in the direction sought with a large enough effect; inconclusive = small, poorly fitted or top-dose-only effect, or another doubt; inactive = no such curve, though single readings can be large; an effect the other way counts as inactive or inconclusive; also: potency is read from the fitted curve at half-maximal effect; % of control where 0% means no effect; nearly all actives have a fitted effect of over 45% in size
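Compounds were screened for protection of PC12 cells against cell death after tebufenozide induction (100 nM final) of mutant Huntingtin exon 1 (Q103) fused to GFP.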
PNC inhibitor: perinucleolar compartment assembly inhibition; PC3M PTB-GFP, PNC prevalence imaging, 16 h; active compounds read low; activity change (PNC), negative = inhibition, % at 10 µM; actives 3.1% (n = 140,000);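 active = readout at or below -70, meaning at least 70% loss of cells showing the perinucleolar compartment, a nuclear body marking cancer cells; inconclusive = readout between -30 and a set limit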;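 also: plate controls were DMSO wells for no effect and camptothecin positive control wells for full effect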
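Read-out is percentage of cells bearing a perinucleolar compartment, from automated 20x imaging of fixed, Hoechst-stained PC3M PTB-GFP cells. Cells were seeded 4 h, then exposed 16 h to compound (23 nl of library stock) in duplicate plates.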
An asterisk follows results filed as active; ? = inconclusive; nt = not tested or not shown; ! = not confirmed by another sample; [ ] = another dose, or the depositor's remark. Unless noted, calls follow the shape of the dose curve; as a rule, active = well fitted inhibition curve with a large enough effect (not every such curve was filed as active); inconclusive = small, poorly fitted or top-dose-only effect, or another doubt; inactive = no such curve, though single readings can be large or run the other way.

SMILES	HTT aggregate	ALDH1A1 block	GoLoco inh red	HPGD block	HTT cytoprotect	PNC inhibitor
CC1CCN(CC(=O)c2ccc3c(c2)OCCO3)CC1	1%	7.9µM*	1%	nt	-84%	nt
Oc1ccc(Cl)cc1Cc1ccccc1	-21%	-5%	-4%	10µM*	15%	nt
C=CCOC(C)=O	nt	-1%	-21%	-8%	-13%	nt
Cc1c(OCC(F)(F)F)ccnc1CS(=O)c1nc2ccccc2[nH]1 (centres undefined)	3%	1%	24%	?	-52%	-2
CC(C)CNCCc1ccccn1	nt	16%[13.5 µM]	4%[14.2 µM]	-3%	5%[10 µM]	nt
N[C@H](Cc1c[nH]c2ccccc12)P(=O)(O)O	nt	12%[13.5 µM]	8%[14.2 µM]	-6%	-8%[10 µM]	nt
COc1ccc(N2C(=O)CS(=O)C(c3ccccc3)C2=O)cc1 (centres undefined)	3%[9.22 µM]	1.1µM*	-14%	nt	-11%	nt
CC(=O)OC[C@]12C[C@H](OC(=O)CC(C)C)C(C)=C[C@H]1O[C@H]1[C@H](O)[C@@H](OC(C)=O)[C@@]2(C)[C@]12CO2	nt	-10%	5%	-1%	-320%	nt
COC1=C[C@H]2[C@H]3Cc4ccc(OC)c(O)c4[C@@]2(CCN3C)CC1=O	nt	3%	0%	-16%	-30%[1.9 µM]	nt
C1=CC2C3C=CC(C3)C2C1 (centres undefined)	nt	22µM*	-6%	-10%	-11%	nt
O=C(c1cc(C(=O)NCc2ccccc2)c(=O)n(Cc2ccccc2)c1)c1cc(Br)ccc1O	-1%	-14%	53%	10µM*	3%[10 µM]	-22
O=C1C2CCCN2C(c2cccnc2)N1c1ccc(Cl)c(Cl)c1 (centres undefined)	5%	-4%	1%	-7%	12%	72
O=C(C/C=N\OCc1c(Cl)cccc1Cl)Oc1ccc(Cl)cc1Cl	11%[9.22 µM]	?	1%	-15%	-9%	-23
CN(N=O)c1ccc(O)c(O)c1	nt	16µM*	4.5µM*	8.9µM*	-8%[1.9 µM]	nt
CN1CCC[C@@H]1c1cccnc1.O=C(O)c1ccccc1O.O=C([OH2+])c1ccccc1O.O=C([OH2+])c1ccccc1O.[Mn]	nt	?	6%[14.2 µM]	?	6%[10 µM]	nt
CCCCCCCCCCCCCl	nt	17%	3%	1%	7%	nt
CC(=O)[O-].CC(=O)[O-].O.O.[Cd+2]	nt	7.5µM*	-4%	-2%	-69%	nt
CC(C)c1ccc(N=Nc2c(O)[nH]c(=O)[nH]c2=O)cc1	-27%[9.22 µM]	nt	15%	nt	-28%[10 µM]	nt
COc1ccc(OCC#CCN2CCCCCC2)cc1	-8%	22µM*	1%	nt	nt	nt
CC(C)C[C@H](NP(=O)(O)O[C@@H]1O[C@@H](C)[C@@H](O)[C@@H](O)[C@H]1O)C(=O)N[C@@H](Cc1c[nH]c2ccccc12)C(=O)O	nt	nt	nt	nt	-11%[1.9 µM]	nt
COc1cccc(-n2c(/C=C/c3ccc(O)c(O)c3)nc3ccccc3c2=O)c1	12%[9.22 µM]	25µM*	18%	nt	-14%[10 µM]	nt
O=C(CCn1c(=O)oc2ccccc21)N1CCN(C(c2ccccc2)c2ccccc2)CC1	?	18µM*	-4%	-19%	-49%	?
CC(C)COC(=O)c1ccccc1C(=O)OCC(C)C	5%[9.22 µM]	?	-14%	-9%	-18%	nt
O=C1NC(=O)N(Cc2ccccc2)C(=O)/C1=C/c1cnn(-c2ccccc2)c1	5%	10µM*	-4%	nt	-42%	nt
CCC12CN3CCN(CC(C3)C1O)C2 (centres undefined)	0%	11%	6%	4%	-24%[10 µM]	-16
SMILES	HTT aggregate	ALDH1A1 block	GoLoco inh red	HPGD block	HTT cytoprotect	PNC inhibitor
CC(=O)/C=C/c1ccccc1	nt	2%	7%	-9%	-16%	nt
N/C(=N\[N+](=O)[O-])N/N=C/c1ccc(O)cc1	-2%	12%	6%	-18%	24%	?
NCCc1c[nH]c2ccc(OC(=O)C(=O)O)cc12	nt	-16%[13.5 µM]	9%[14.2 µM]	-13%	-6%[10 µM]	nt
O=C(COc1ccc(Cl)cc1)NC1CN2CCC1CC2 (centres undefined)	-18%	21%	16%	-4%	-2%	-1
Cc1ccccc1C(=O)NNC(=S)NC(=O)COc1ccccc1	4%	7.1µM*	-4%	25µM*	?	51
COc1ccc(/C=C2/C(=O)N(Cc3ccco3)C(=O)N(C(C)C)C2=O)cc1	3%	4µM*	217%	22µM*	24%[10 µM]	4
C[C@@H]1CC([C@H](O)CC2CC(=O)NC(=O)C2)C(=O)[C@@H](C)C1 (some centres undefined)	nt	-6%	6%	nt	nt	nt
CCC(Cl)[N+](=O)[O-] (centres undefined)	nt	?	1%	1%	-1%	nt
O=C(OC1CCN(CCCl)CC1)C(c1ccccc1)c1ccccc1	nt	8.9µM*	9%	-11%	-3%[1.9 µM]	nt
C=C(C=O)CC1CC(O)[C@]2(C)OC3CC4OC5C[C@]6(C)O[C@]7(C)CCC8OC9C[C@]%10(C)OC%11C(C)=CC(=O)OC%11CC%10OC9C[C@@H](C)C8OC7CC6O[C@]5(C)CC5OC5C4OC3CC2O1 (some centres undefined)	4%[9.22 µM]	4.5µM*	3%	nt	-54%[10 µM]	nt
O=Cc1c(C(=O)O)n(Cc2ccccc2Cl)c2ccccc12	-14%	?	5%	nt	13%	nt
Cc1ccc(/C=C2\C(=O)NC(=S)N(c3ccccc3F)C2=O)s1	0%	8.9µM*	318%	2.2µM*	-11%[10 µM]	-22
CC(C)[C@H]1C(=O)N2CCC[C@H]2[C@]2(O)O[C@](NC(=O)[C@@H]3C=C4c5cccc6[nH]cc(c56)C[C@H]4N(C)C3)(C(C)C)C(=O)N12	12%	?	11µM*	?	nt	-25
CCN(CC)S(=O)(=O)c1ccc(NN=C(C#N)C#N)cc1	-4%	2%	13%	14µM*	nt	13
CCN(CC)c1ccc(C=C2C(=O)N(C)C(=S)N(C)C2=O)o1	1%	-14%	203%	-13%	nt	33
O=C1C=Cc2ccccc2C1=O	-3%	14µM*	-22%	7.9µM*	nt	?
C[C@@H]1O[C@H](O[C@@H]2C[C@@H](O)[C@]3(CO)[C@H]4[C@H](O)C[C@]5(C)[C@@H](C6=CC(=O)OC6)CC[C@@]5(O)[C@@H]4CC[C@]3(O)C2)[C@@H](O)[C@H](O)[C@H]1O	nt	-6%	3%	-3%	-11%	nt
O=C(O)CCn1cc(C=C2C(=O)NC(=S)NC2=O)c(-c2ccccc2)n1	4%	1.1µM*	28µM*	nt	4%	nt
CC[C@]12CCCN3CCC4(c5ccccc5NC4C(C(=O)O)C1)C32 (some centres undefined)	nt	10%	9%	-7%	-49%	nt
O.O.[NH-]C1(C(=O)O)CCCC1.[NH-]C1(C(=O)O)CCCC1.[Ni+2]	nt	-6%[13.5 µM]	-3%[14.2 µM]	-8%	8%[10 µM]	nt
COc1ccccc1N1C(=O)NC(=O)/C(=C\c2cnn(-c3ccccc3)c2)C1=O	-1%	8.9µM*	19%	nt	nt	nt
O=P(c1ccccc1)(c1ccccc1)N1CC2(CC2)CC(O)(c2ccccc2)C1 (centres undefined)	nt	-9%	6%	-11%	-48%	nt
